Results reported in PubChem BioAssay.
Active and inactive are the calls of the source.

Experiments:
[1] = test system: PRMT1 (protein arginine N-methyltransferase 1); assay: PRMT1 binders on small-molecule microarrays, primary screen, biochemical, small-molecule microarray, 635 nm fluorescence (AID 1088); conditions: small-molecule microarray binding, higher = more signal;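 further: binding of Prmt1 protein to compounds spotted on small-molecule microarray slides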
[2] = yeast growth modulation, basal conditions, primary screen, YJM789 clinical isolate, OD600, 24 h (AID 1089);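 further: growth of clinical yeast isolate S. cerevisiae YJM 789 seeded 1000 cells per well; test concentration not given here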; conditions: S. cerevisiae YJM789 growth, higher = more signal, called active from +8 up or from −8 down
[3] = fission yeast growth modulation, primary screen, strain 972, OD600, 24 h, no modulator (AID 1090);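 further: basal condition with compound alone and no growth modifier present; test concentration not given here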; conditions: S. pombe 972 growth, higher = more signal, called active from +8 up or from −8 down
[4] = S. cerevisiae growth modulation with rapamycin, primary screen, strain BY4716, OD600, 96 h (AID 1091); conditions: higher = more signal, called active from +8 up or from −8 down; further: test concentration not given here
[5] = biological target: Torsin-1A-interacting protein 2 (Homo sapiens) (UniProt Q8NFQ8); assay: LULL1 binders on small-molecule microarray, primary screen, cell lysate, human LULL1 lysate, 635/667 nm fluorescence (AID 1092); conditions: hLULL1 lysate binding, 635 nm fluorescence, higher = more signal;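 further: probe is lysate of COS7 cells overexpressing human LULL1; score merges per-feature 667 nm fluorescence with signal-to-noise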
Chain of Torsin-1A-interacting protein 2 (Homo sapiens) (Q8NFQ8 whole entry, looked up): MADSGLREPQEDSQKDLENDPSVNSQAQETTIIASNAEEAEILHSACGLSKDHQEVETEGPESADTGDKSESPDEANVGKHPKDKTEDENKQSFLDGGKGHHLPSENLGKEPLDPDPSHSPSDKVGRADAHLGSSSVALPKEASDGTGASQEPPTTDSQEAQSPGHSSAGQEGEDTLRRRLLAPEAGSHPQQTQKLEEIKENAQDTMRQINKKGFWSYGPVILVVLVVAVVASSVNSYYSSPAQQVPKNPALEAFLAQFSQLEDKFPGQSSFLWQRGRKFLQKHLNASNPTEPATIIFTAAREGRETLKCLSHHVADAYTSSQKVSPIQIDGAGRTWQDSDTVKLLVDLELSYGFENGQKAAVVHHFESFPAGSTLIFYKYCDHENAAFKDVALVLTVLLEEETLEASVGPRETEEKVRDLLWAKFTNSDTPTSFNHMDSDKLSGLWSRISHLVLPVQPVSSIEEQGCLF

[6] = E. coli growth modulation, two-sided OD650, primary screen, E. coli filamentation project, strain DRC41, 24 h (AID 1093); conditions: OD650, 24 h, higher = more signal, called active from +8 up or from −8 down;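 further: MC1000 strain lacking acrAB efflux and sulA so SOS filamentation is blocked; test concentration not given here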
[7] = small-molecule microarray binders of probe aLefty2, primary screen, biochemical, biotinylated probe, 635/667 nm fluorescence (AID 1094); conditions: higher = more signal;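 further: score merges spot fluorescence near 667 nm with spot signal-to-noise ratio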
[8] = test system: Noggin (protein binding on small-molecule microarray); assay: Noggin binders on small-molecule microarray, primary screen, biochemical, 635/667 nm fluorescence (AID 1095); conditions: 635 nm fluorescence, higher = more signal;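 further: score merges 667 nm feature fluorescence with signal to noise over triplicate slides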
[9] = biological target: Neurogenic locus notch homolog protein 3 (Homo sapiens) (UniProt Q9UM47); assay: NOTCH3 binders on small-molecule microarray, primary screen, biochemical, 635/667 nm fluorescence (AID 1096); conditions: NOTCH3 binding, 635 nm fluorescence, higher = more signal
Chain of Neurogenic locus notch homolog protein 3 (Homo sapiens) (Q9UM47 whole entry, looked up): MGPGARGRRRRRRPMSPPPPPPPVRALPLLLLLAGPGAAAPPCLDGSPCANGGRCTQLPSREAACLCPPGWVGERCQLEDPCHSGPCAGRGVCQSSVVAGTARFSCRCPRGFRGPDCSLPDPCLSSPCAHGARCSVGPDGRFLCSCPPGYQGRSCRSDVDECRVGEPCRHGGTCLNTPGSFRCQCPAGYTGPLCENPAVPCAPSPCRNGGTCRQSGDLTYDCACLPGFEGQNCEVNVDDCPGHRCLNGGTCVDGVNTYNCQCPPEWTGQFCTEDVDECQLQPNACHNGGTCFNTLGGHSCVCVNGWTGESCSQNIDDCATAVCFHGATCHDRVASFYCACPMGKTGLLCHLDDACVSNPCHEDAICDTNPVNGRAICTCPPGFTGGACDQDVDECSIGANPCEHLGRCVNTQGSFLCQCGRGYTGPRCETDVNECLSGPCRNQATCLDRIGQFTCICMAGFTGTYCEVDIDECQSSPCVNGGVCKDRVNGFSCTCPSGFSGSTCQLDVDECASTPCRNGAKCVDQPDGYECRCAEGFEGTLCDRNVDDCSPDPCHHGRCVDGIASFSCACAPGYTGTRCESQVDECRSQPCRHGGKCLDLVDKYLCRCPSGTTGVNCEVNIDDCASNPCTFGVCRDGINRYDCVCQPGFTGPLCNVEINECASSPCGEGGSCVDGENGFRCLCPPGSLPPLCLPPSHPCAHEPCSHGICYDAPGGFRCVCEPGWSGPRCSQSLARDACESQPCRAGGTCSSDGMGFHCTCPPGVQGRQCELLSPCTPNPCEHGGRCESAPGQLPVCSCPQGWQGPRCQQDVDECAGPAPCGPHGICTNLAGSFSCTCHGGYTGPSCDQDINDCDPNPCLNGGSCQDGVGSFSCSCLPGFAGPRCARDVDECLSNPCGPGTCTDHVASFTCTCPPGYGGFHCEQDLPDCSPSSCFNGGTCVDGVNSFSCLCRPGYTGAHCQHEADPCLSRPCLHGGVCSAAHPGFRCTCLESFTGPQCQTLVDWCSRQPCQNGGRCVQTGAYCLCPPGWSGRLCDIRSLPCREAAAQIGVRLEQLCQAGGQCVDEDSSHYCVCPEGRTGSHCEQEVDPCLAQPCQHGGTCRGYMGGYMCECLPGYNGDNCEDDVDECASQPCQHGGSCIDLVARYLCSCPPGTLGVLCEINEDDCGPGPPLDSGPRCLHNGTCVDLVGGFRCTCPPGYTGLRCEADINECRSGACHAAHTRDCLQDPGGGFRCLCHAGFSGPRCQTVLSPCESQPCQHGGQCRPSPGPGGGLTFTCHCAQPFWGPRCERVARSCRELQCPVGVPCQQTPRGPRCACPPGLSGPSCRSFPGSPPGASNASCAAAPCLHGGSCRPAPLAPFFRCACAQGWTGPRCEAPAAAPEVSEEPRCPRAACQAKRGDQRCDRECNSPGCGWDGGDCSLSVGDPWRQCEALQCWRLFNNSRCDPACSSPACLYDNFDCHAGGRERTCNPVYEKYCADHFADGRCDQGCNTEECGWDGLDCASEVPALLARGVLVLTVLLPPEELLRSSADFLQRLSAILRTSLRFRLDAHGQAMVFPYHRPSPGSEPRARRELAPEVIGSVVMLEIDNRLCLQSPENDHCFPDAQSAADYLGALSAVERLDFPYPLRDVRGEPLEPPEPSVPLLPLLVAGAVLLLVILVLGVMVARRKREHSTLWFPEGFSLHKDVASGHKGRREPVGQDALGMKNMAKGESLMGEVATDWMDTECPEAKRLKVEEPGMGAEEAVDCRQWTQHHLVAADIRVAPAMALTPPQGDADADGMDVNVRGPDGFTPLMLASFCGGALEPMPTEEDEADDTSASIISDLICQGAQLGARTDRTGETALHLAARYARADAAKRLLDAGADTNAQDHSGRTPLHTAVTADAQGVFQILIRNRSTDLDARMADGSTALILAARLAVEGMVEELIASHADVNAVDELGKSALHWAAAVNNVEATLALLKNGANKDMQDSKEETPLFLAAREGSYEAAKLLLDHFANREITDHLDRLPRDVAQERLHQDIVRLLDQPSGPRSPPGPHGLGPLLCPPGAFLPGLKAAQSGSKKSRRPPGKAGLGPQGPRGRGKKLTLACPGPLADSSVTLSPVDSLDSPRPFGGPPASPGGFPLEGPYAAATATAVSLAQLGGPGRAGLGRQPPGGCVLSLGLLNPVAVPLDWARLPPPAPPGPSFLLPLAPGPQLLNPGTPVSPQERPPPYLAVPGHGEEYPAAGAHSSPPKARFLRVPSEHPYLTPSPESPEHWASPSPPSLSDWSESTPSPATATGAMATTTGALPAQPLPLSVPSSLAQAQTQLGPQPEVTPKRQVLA

[10] = small-molecule microarray binders of probe aEGFR, primary screen, biochemical, biotinylated probe, 635/667 nm fluorescence (AID 1097); conditions: higher = more signal;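 further: probe is a biotinylated anti-EGFR antibody binding compounds printed on slides; score combines fluorescence near 667 nm and signal to noise of each spot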
[11] = test system: Plasmodium falciparum Sir2 (PF13_0152, Sir2A); assay: pfSir2 binders on small-molecule microarrays, primary screen, biochemical, small-molecule microarray, 635 nm fluorescence (AID 1098); conditions: small-molecule microarray binding, fluorescence 635 nm; higher = more signal;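 further: score merges spot fluorescence intensity with its signal-to-noise ratio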
[12] = small-molecule microarray binders of probe aDKK1, primary screen, biochemical, biotinylated probe, 635/667 nm fluorescence (AID 1099); conditions: higher = more signal;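 further: score merges 667nm spot fluorescence with signal to noise across triplicate slides; reference of the scale not given here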
[13] = small-molecule microarray binders of probe aCHRDL2, primary screen, biochemical, biotinylated probe, 635/667 nm fluorescence (AID 1100); conditions: higher = more signal
[14] = splicing luciferase reporter signal modulators, primary screen, spliceosome inhibition project, cell-based, HEK293, splice +/- reporter (AID 1101); conditions: luminescence, 24 h, higher = more signal, called active from +8 up or from −8 down;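 further: HEK293 cells carrying a splicing-competent luciferase reporter gene; test concentration not given here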
[15] = biological target: Fibroblast growth factor 10 (Homo sapiens) (UniProt O15520); assay: FGF10 binders on small-molecule microarrays, primary screen, biochemical, small-molecule microarray, 635 nm fluorescence (AID 1102); conditions: FGF10 binding, fluorescence 635 nm, higher = more signal
Chain of Fibroblast growth factor 10 (Homo sapiens) (O15520 whole entry, looked up): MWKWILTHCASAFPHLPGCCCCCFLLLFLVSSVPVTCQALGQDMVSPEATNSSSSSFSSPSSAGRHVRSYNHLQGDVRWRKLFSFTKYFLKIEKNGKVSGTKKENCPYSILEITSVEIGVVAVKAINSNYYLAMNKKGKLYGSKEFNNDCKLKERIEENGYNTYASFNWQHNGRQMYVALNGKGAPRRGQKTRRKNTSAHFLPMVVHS

[16] = test system: glycogen synthase kinase-3 (GSK3A per assay name; protocol says GSK3B); assay: GSK3 binders on small-molecule microarrays, primary screen, biochemical, small-molecule microarray, 635 nm fluorescence, GSK3A (AID 1103); conditions: small-molecule microarray binding, fluorescence 635 nm; higher = more signal; further: the record names both GSK3A and GSK3B
[17] = biological target: Epidermal growth factor receptor (Homo sapiens) (UniProt P00533); assay: EGFR binders on small-molecule microarrays, primary screen, biochemical, small-molecule microarray, 635 nm fluorescence (AID 1104); conditions: EGFR binding, higher = more signal;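 further: score merges 667 nm emission intensity with spot signal to noise over triplicate slides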
Chain of Epidermal growth factor receptor (Homo sapiens) (P00533 whole entry, looked up): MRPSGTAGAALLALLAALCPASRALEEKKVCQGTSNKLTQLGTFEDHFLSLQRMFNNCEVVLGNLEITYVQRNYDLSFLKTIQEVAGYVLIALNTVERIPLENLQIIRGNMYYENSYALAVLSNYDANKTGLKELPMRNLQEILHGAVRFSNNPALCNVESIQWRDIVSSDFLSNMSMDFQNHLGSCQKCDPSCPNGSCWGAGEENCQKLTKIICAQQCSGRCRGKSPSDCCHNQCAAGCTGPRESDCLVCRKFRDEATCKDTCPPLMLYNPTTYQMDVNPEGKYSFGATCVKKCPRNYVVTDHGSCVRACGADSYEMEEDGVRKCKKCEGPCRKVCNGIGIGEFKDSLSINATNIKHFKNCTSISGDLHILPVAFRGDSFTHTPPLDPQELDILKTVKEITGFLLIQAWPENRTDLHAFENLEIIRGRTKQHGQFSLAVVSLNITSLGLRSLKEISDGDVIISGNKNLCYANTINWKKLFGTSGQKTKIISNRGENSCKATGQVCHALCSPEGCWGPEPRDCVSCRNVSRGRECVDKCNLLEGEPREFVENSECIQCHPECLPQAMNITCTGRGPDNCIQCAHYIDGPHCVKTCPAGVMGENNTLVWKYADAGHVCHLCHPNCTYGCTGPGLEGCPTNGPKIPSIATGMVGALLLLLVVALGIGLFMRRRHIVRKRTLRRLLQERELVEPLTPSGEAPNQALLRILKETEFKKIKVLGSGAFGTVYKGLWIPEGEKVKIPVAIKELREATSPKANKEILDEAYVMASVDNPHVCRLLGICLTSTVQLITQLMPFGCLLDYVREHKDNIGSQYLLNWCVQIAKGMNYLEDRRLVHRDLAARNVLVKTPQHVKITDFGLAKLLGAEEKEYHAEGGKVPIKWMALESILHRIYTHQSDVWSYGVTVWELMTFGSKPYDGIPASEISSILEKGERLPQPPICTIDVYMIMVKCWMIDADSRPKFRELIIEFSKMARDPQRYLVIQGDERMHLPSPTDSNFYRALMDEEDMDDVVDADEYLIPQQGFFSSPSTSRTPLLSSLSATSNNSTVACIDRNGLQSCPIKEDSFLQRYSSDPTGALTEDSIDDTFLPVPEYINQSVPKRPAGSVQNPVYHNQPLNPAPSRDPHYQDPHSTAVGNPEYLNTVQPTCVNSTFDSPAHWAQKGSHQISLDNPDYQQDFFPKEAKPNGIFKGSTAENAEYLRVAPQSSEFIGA

[18] = biological target: Follistatin-related protein 3 (Homo sapiens) (UniProt O95633); assay: FSTL3 binders on small-molecule microarrays, primary screen, biochemical, small-molecule microarray, 635 nm fluorescence (AID 1105); conditions: FSTL3 binding, higher = more signal;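 further: score merges emission near 667 nm and signal to noise per printed spot across three slides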
Chain of Follistatin-related protein 3 (Homo sapiens) (O95633 whole entry, looked up): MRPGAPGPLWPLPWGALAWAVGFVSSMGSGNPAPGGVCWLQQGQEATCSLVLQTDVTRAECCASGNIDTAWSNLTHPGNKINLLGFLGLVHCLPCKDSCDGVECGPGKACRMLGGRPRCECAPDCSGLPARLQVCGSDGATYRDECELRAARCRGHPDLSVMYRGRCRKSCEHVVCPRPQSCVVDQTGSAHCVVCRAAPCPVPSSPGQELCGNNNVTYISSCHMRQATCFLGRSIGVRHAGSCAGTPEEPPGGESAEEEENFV

[19] = biological target: Dickkopf-related protein 1 (Homo sapiens) (UniProt O94907); assay: DKK1 binders on small-molecule microarrays, primary screen, biochemical, small-molecule microarray, 635 nm fluorescence scan (AID 1106); conditions: DKK1 binding, higher = more signal;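 further: score merges emission near 667 nm with signal to noise over three replicate slides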
Chain of Dickkopf-related protein 1 (Homo sapiens) (O94907 whole entry, looked up): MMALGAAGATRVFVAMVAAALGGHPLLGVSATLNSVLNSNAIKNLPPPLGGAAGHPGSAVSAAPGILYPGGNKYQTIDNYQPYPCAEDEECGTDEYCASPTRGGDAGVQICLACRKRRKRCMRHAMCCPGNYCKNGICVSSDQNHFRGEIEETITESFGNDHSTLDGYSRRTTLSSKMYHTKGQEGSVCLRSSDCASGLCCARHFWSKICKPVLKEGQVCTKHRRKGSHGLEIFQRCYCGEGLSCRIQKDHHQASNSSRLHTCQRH

[20] = test system: Inhibin beta A chain (activin A); assay: INHBA (activin A) binders on microarrays, primary screen, biochemical, small-molecule microarray, 635 nm fluorescence scan (AID 1107); conditions: small-molecule microarray binding, higher = more signal;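 further: mouse activin A protein probed at 4.33 µg/mL on printed slides; score merges bound-protein fluorescence near 667 nm with spot signal-to-noise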

SMILES	composite z-score [1]	z-score [2]	z-score [3]	z-score [4]	composite z-score [5]	z-score [6]	composite z-score [7]	composite z-score [8]	composite z-score [9]	composite z-score [10]	composite z-score [11]	composite z-score [12]	composite z-score [13]	z-score [14]	composite z-score [15]	composite z-score [16]	composite z-score [17]	composite z-score [18]	composite z-score [19]	composite z-score [20]
CC(C)=CCCC=C(C)C(O)C1C=CC2C(=O)N(c3ccccc3)C(=O)C2N1Nc1ccc(C#N)cc1 (stereo not given)	1.38	-1.67 (inactive)	0.0768 (inactive)	2.31 (inactive)	3.3	-1.24 (inactive)	-0.152	0.0542	1.01	-0.0828	0.669	0.473	0.722	-0.403 (inactive)	0.569	1.3	0.411	1.29	0.0902	1.16
COCCOC(=O)N1C(=O)[C@@]2(c3cc(C#CC4(O)CCCCCC4)ccc31)[C@H](c1ccc(O)cc1)N1[C@H](c3ccccc3)[C@H](c3ccccc3)OC(=O)[C@H]1[C@@H]2C(=O)N1CCCCCCC1	1.55	-0.016 (inactive)	0.056 (inactive)	0.367 (inactive)	2.09	0.709 (inactive)	0.189	1.3	1.06	0.0896	1.08	1.2	0.771	-0.803 (inactive)	1.28	1.29	0.314	1.05	0.112	1.72
CC1CC/C=C\[C@H]2OC34C=CCN(Cn5nnc6ccccc65)C(=O)[C@H]3N(CCCCCCO)C(=O)[C@@H]4C2C(=O)O1 (stereo not given in full)	-0.526	0.28 (inactive)	-0.0728 (inactive)	0.105 (inactive)	2.9	0.167 (inactive)	-0.205	-1.09	-0.368	-0.33	0.765	-0.252	0.794	0.468 (inactive)	-0.835	-0.759	-0.951	-1.23	-1.36	-0.306
COC(=O)C(CC#Cc1ccc2c(c1)[C@]1(C(=O)N2)[C@H](C(=O)N2CCc3cc(OC)c(OC)cc3C2)[C@H]2C(=O)O[C@H](c3ccccc3)[C@H](c3ccccc3)N2[C@@H]1c1ccccc1OCCO)C(=O)OC	1.54	2.06 (inactive)	1.54 (inactive)	3.78 (inactive)	3.06	0.49 (inactive)	-0.0862	1.36	1.07	0.0457	1.3	0.581	0.623	0.234 (inactive)	0.954	1.34	0.529	1.28	0.627	-0.592
C[N+](C)(C)CCCCNC(=O)[C@H]1C[C@H]2C(=O)N[C@@H](Cc3ccccc3)C(=O)N2[C@H]1c1cccc(OCCO)c1	0.982	-0.0304 (inactive)	0.351 (inactive)	-1.82 (inactive)	1.99	0.0648 (inactive)	0.0899	1.88	1.02	0.256	1.59	0.104	-0.17	-0.161 (inactive)	1.44	1.13	0.899	1.48	2.04	0.748
C=CCNC(=O)[C@H]1[C@@H]2C(=O)O[C@@H](c3ccccc3)[C@@H](c3ccccc3)N2[C@@H](c2ccc(OCCO)cc2)[C@]12C(=O)Nc1ccccc12	1.18	1.24 (inactive)	0.259 (inactive)	2.84 (inactive)	3.36	1.35 (inactive)	-0.0785	0.167	0.457	-0.194	1.39	-0.106	0.747	-0.152 (inactive)	-0.0719	0.164	-0.129	0.227	-0.939	-0.329
O=C(NCCN1CCOCC1)[C@@H]1c2ccccc2C(=O)N(Cc2ccc(OC(F)(F)F)cc2)[C@H]1c1ccc(CO)cc1	1.19	-1.58 (inactive)	-0.748 (inactive)	-0.846 (inactive)	3.09	0.0461 (inactive)	-0.0766	0.0807	-0.0807	-0.126	-0.0284	0.0779	1.18	0.709 (inactive)	-0.738	0.0049	-0.611	0.417	-1.14	-0.252
C=C1C(=O)C=C2CN(C(=O)c3ccccc3)[C@@](Cc3ccc(OC)cc3)(C(=O)OC)[C@@H]12	1.54	0.573 (inactive)	1.85 (inactive)	10.3 (active)	3.85	-0.656 (inactive)	0.68	0.232	1.01	0.146	1.14	1.18	1.18	-2.15 (inactive)	1.38	0.681	0.369	1.37	-0.399	0.516
CC(C)C(CO)N1C(=O)[C@@H]2C3C(=O)OCCC/C=C\[C@H]3OC23C=CCN(Cc2ccccc2)C(=O)[C@@H]13 (stereo not given in full)	-0.928	-0.43 (inactive)	-0.912 (inactive)	-0.542 (inactive)	1.18	1.3 (inactive)	-0.0598	-0.989	-0.0928	-0.148	1.38	-0.0827	0.554	-0.0848 (inactive)	0.0565	-0.54	-1.01	-0.794	-0.551	0.111
O=C1[C@H]2C=C(I)[C@H](C[C@@H]2c2ccccc2)[C@@]12CO2	0.298	-3.2 (inactive)	-19.3 (active)	-2.84 (inactive)	-0.0459	-0.924 (inactive)	-0.238	0.355	-0.183	-0.139	-0.506	-0.322	-0.197	0.523 (inactive)	0.0211	-0.326	0.384	-0.461	0.485	1.15
